{
  "source": "PubChem BioAssay AID1159580",
  "about": "(chemical genetic matrix, 2015)",
  "experiment": "chemical genetic growth profiling, strain panel (AID 1159580);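 also: tested at 20 µM; growth read once vehicle control cultures reached saturation at 30 °C; 1 = growth at the plate median or of vehicle wells; lower values mean less growth of the strain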",
  "conditions": "S. cerevisiae deletion strains, growth OD",
  "note": "Where “and” joins values, the source holds several entries; their conditions need not be identical. Equal values may be shown once. The campaign covered roughly 5,500 compounds. About 2,000 (36%) were called active. Inconclusive results (about 18%) are left out. Rule as the data show it: active = normalized growth mostly below about 0.91 (no sharp cut-off); inconclusive = no clear call, values can overlap the other calls; inactive = mostly above about 0.92. This is one part of the list.",
  "data": [
    {"compound": "CC(C)c1nc(N(C)S(C)(=O)=O)nc(-c2ccc(F)cc2)c1/C=C/[C@@H](O)C[C@@H](O)CC(=O)O", "values": [
      {"measurement": "normalized growth", "setting": "locus YAL013W, strain DEP1, stronger effect = lower value", "value": "0.988 (inactive)"},
      {"measurement": "normalized growth", "setting": "locus YAL021C, strain ccr4, stronger effect = lower value", "value": "0.839 (active)"},
      {"measurement": "normalized growth", "setting": "locus YAL026C, strain drs2, stronger effect = lower value", "value": "0.98 (inactive)"},
      {"measurement": "normalized growth", "setting": "locus YAL030W, strain snc1, stronger effect = lower value", "value": "0.998 (inactive)"},
      {"measurement": "normalized growth", "setting": "locus YBL061C, strain skt5, stronger effect = lower value", "value": "1.02 (inactive)"},
      {"measurement": "normalized growth", "setting": "locus YBR009C, strain hhf1, stronger effect = lower value", "value": "0.998 (inactive)"},
      {"measurement": "normalized growth", "setting": "locus YBR021W, strain FUR4, stronger effect = lower value", "value": "0.96 (inactive)"},
      {"measurement": "normalized growth", "setting": "locus YBR023C, strain chs3, stronger effect = lower value", "value": "1.02 (inactive)"},
      {"measurement": "normalized growth", "setting": "locus YBR171W, strain sec66, stronger effect = lower value", "value": "1.01 (inactive)"},
      {"measurement": "normalized growth", "setting": "locus YBR229C, strain ROT2, stronger effect = lower value", "value": "1.01 (inactive)"},
      {"measurement": "normalized growth", "setting": "locus YBR231C, strain swc5, stronger effect = lower value", "value": "0.922 (inactive)"},
      {"measurement": "normalized growth", "setting": "locus YBR279W, strain paf1, stronger effect = lower value", "value": "0.99 (inactive)"},
      {"measurement": "normalized growth", "setting": "locus YCL011C, strain gbp2, stronger effect = lower value", "value": "1.01 (inactive)"},
      {"measurement": "normalized growth", "setting": "locus YCL016C, strain dcc1, stronger effect = lower value", "value": "0.998 (inactive)"},
      {"measurement": "normalized growth", "setting": "locus YCL029C, strain bik1, stronger effect = lower value", "value": "1.01 (inactive)"},
      {"measurement": "normalized growth", "setting": "locus YCL069W, strain vba3, stronger effect = lower value", "value": "1.02 (inactive)"},
      {"measurement": "normalized growth", "setting": "locus YCR088W, strain abp1, stronger effect = lower value", "value": "1.03 (inactive)"},
      {"measurement": "normalized growth", "setting": "locus YDL005C, strain med2, stronger effect = lower value", "value": "1.02 (inactive)"},
      {"measurement": "normalized growth", "setting": "locus YDL035C, strain GPR1, stronger effect = lower value", "value": "1 (inactive)"},
      {"measurement": "normalized growth", "setting": "locus YDL040C, strain nat1, stronger effect = lower value", "value": "1.01 (inactive)"},
      {"measurement": "normalized growth", "setting": "locus YDL074C, strain BRE1, stronger effect = lower value", "value": "0.995 (inactive)"},
      {"measurement": "normalized growth", "setting": "locus YDL101C, strain DUN1, stronger effect = lower value", "value": "0.996 (inactive)"},
      {"measurement": "normalized growth", "setting": "locus YDL134C, strain PPH21, stronger effect = lower value", "value": "0.995 (inactive)"},
      {"measurement": "normalized growth", "setting": "locus YDL185W, strain tfp1, stronger effect = lower value", "value": "0.928 (inactive)"},
      {"measurement": "normalized growth", "setting": "locus YDL192W, strain arf1, stronger effect = lower value", "value": "1 (inactive)"},
      {"measurement": "normalized growth", "setting": "locus YDR001C, strain nth1, stronger effect = lower value", "value": "1.03 (inactive)"},
      {"measurement": "normalized growth", "setting": "locus YDR069C, strain doa4, stronger effect = lower value", "value": "0.971 (inactive)"},
      {"measurement": "normalized growth", "setting": "locus YDR101C, strain arx1, stronger effect = lower value", "value": "0.999 (inactive)"},
      {"measurement": "normalized growth", "setting": "locus YDR137W, strain rgp1, stronger effect = lower value", "value": "1.34 [resistant] (active)"},
      {"measurement": "normalized growth", "setting": "locus YDR150W, strain NUM1, stronger effect = lower value", "value": "1.01 (inactive)"},
      {"measurement": "normalized growth", "setting": "locus YDR159W, strain sac3, stronger effect = lower value", "value": "0.998 (inactive)"},
      {"measurement": "normalized growth", "setting": "locus YDR162C, strain NBP2, stronger effect = lower value", "value": "0.961 (inactive)"},
      {"measurement": "normalized growth", "setting": "locus YDR195W, strain ref2", "value": "1.09 (inactive)"},
      {"measurement": "normalized growth", "setting": "locus YDR297W, strain sur2, stronger effect = lower value", "value": "0.977 (inactive)"},
      {"measurement": "normalized growth", "setting": "locus YDR318W, strain mcm21, stronger effect = lower value", "value": "1.01 (inactive)"},
      {"measurement": "normalized growth", "setting": "locus YDR334W, strain swr1, stronger effect = lower value", "value": "0.982 (inactive)"},
      {"measurement": "normalized growth", "setting": "locus YDR335W, strain msn5, stronger effect = lower value", "value": "1.02 (inactive)"},
      {"measurement": "normalized growth", "setting": "locus YDR388W, stronger effect = lower value", "value": "1.01 (inactive)"},
      {"measurement": "normalized growth", "setting": "locus YDR392W, strain spt3, stronger effect = lower value", "value": "1.02 (inactive)"},
      {"measurement": "normalized growth", "setting": "locus YDR502C, strain sam2, stronger effect = lower value", "value": "1 (inactive)"},
      {"measurement": "normalized growth", "setting": "locus YEL003W, strain gim4, stronger effect = lower value", "value": "1.02 (inactive)"},
      {"measurement": "normalized growth", "setting": "locus YEL037C, strain rad23, stronger effect = lower value", "value": "1.01 (inactive)"},
      {"measurement": "normalized growth", "setting": "locus YEL061C, strain CIN8 (second series), stronger effect = lower value", "value": "1.02 (inactive)"},
      {"measurement": "normalized growth", "setting": "locus YEL061C, strain CIN8, stronger effect = lower value", "value": "0.998 (inactive)"},
      {"measurement": "normalized growth", "setting": "locus YER015W, strain faa2, stronger effect = lower value", "value": "0.99 (inactive)"},
      {"measurement": "normalized growth", "setting": "locus YER016W, strain bim1, stronger effect = lower value", "value": "1.01 (inactive)"},
      {"measurement": "normalized growth", "setting": "locus YER110C, stronger effect = lower value", "value": "0.999 (inactive)"},
      {"measurement": "normalized growth", "setting": "locus YER111C, strain swi4, stronger effect = lower value", "value": "1.02 (inactive)"},
      {"measurement": "normalized growth", "setting": "locus YER155C, strain BEM2 (second series), stronger effect = lower value", "value": "1.02 (inactive)"},
      {"measurement": "normalized growth", "setting": "locus YER155C, strain BEM2, stronger effect = lower value", "value": "0.99 (inactive)"},
      {"measurement": "normalized growth", "setting": "locus YER167W, strain BCK2, stronger effect = lower value", "value": "1 (inactive)"},
      {"measurement": "normalized growth", "setting": "locus YFR010W, strain ubp6, stronger effect = lower value", "value": "0.995 (inactive)"},
      {"measurement": "normalized growth", "setting": "locus YGL078C, strain dbp3, stronger effect = lower value", "value": "0.997 (inactive)"},
      {"measurement": "normalized growth", "setting": "locus YGL086W, strain mad1, stronger effect = lower value", "value": "1.01 (inactive)"},
      {"measurement": "normalized growth", "setting": "locus YGL167C, strain pmr1, stronger effect = lower value", "value": "1.01 (inactive)"},
      {"measurement": "normalized growth", "setting": "locus YGL173C, strain kem1, stronger effect = lower value", "value": "1 (inactive)"},
      {"measurement": "normalized growth", "setting": "locus YGL227W, strain vid30, stronger effect = lower value", "value": "1.02 (inactive)"},
      {"measurement": "normalized growth", "setting": "locus YGL240W, strain doc1, stronger effect = lower value", "value": "1.03 (inactive)"},
      {"measurement": "normalized growth", "setting": "locus YGL248W, strain PDE1, stronger effect = lower value", "value": "0.993 (inactive)"},
      {"measurement": "normalized growth", "setting": "locus YGL253W, strain hxk2, stronger effect = lower value", "value": "1.01 (inactive)"},
      {"measurement": "normalized growth", "setting": "locus YGR078C, strain PAC10, stronger effect = lower value", "value": "1.01 (inactive)"},
      {"measurement": "normalized growth", "setting": "locus YGR135W, strain pre9, stronger effect = lower value", "value": "0.987 (inactive)"},
      {"measurement": "normalized growth", "setting": "locus YGR229C, strain SMI1, stronger effect = lower value", "value": "1.01 (inactive)"},
      {"measurement": "normalized growth", "setting": "locus YGR252W, strain gcn5, stronger effect = lower value", "value": "1.04 (inactive)"},
      {"measurement": "normalized growth", "setting": "locus YHR013C, strain ard1, stronger effect = lower value", "value": "0.972 (inactive)"},
      {"measurement": "normalized growth", "setting": "locus YHR027C, strain rpn1, stronger effect = lower value", "value": "1.01 (inactive)"},
      {"measurement": "normalized growth", "setting": "locus YHR030C, strain SLT2, stronger effect = lower value", "value": "1 (inactive) and 0.0994 (active)"},
      {"measurement": "normalized growth", "setting": "locus YHR079C, strain IRE1 (second series), stronger effect = lower value", "value": "1 (inactive)"},
      {"measurement": "normalized growth", "setting": "locus YHR079C, strain IRE1, stronger effect = lower value", "value": "0.127 (active)"},
      {"measurement": "normalized growth", "setting": "locus YHR094C, strain hxt1, stronger effect = lower value", "value": "1.01 (inactive)"},
      {"measurement": "normalized growth", "setting": "locus YHR129C, strain ARP1, stronger effect = lower value", "value": "0.99 (inactive)"},
      {"measurement": "normalized growth", "setting": "locus YHR142W, strain chs7, stronger effect = lower value", "value": "1.02 (inactive)"},
      {"measurement": "normalized growth", "setting": "locus YHR200W, strain rpn10, stronger effect = lower value", "value": "1 (inactive)"},
      {"measurement": "normalized growth", "setting": "locus YIL066C, strain RNR3, stronger effect = lower value", "value": "1.02 (inactive)"},
      {"measurement": "normalized growth", "setting": "locus YIL073C, strain SPO22, stronger effect = lower value", "value": "1 (inactive)"},
      {"measurement": "normalized growth", "setting": "locus YIL125W, strain kgd1, stronger effect = lower value", "value": "1.02 (inactive)"},
      {"measurement": "normalized growth", "setting": "locus YIR030C, strain dcg1, stronger effect = lower value", "value": "1.01 (inactive)"},
      {"measurement": "normalized growth", "setting": "locus YJL092W, strain hpr5, stronger effect = lower value", "value": "1.03 (inactive)"},
      {"measurement": "normalized growth", "setting": "locus YJL095W, strain BCK1 (second series), stronger effect = lower value", "value": "0.986 (inactive)"},
      {"measurement": "normalized growth", "setting": "locus YJL095W, strain BCK1, stronger effect = lower value", "value": "0.996 (inactive) and 0.12 (active)"},
      {"measurement": "normalized growth", "setting": "locus YJL115W, strain asf1, stronger effect = lower value", "value": "1 (inactive)"},
      {"measurement": "normalized growth", "setting": "locus YJL129C, strain trk1, stronger effect = lower value", "value": "1.08 (inactive)"},
      {"measurement": "normalized growth", "setting": "locus YJL134W, strain LCB3, stronger effect = lower value", "value": "1 (inactive)"},
      {"measurement": "normalized growth", "setting": "locus YJL154C, strain vps35, stronger effect = lower value", "value": "1.01 (inactive)"},
      {"measurement": "normalized growth", "setting": "locus YJL164C, strain tpk1, stronger effect = lower value", "value": "1 (inactive)"},
      {"measurement": "normalized growth", "setting": "locus YJL166W, strain qcr8, stronger effect = lower value", "value": "0.994 (inactive)"},
      {"measurement": "normalized growth", "setting": "locus YJL168C, strain set2, stronger effect = lower value", "value": "1.01 (inactive)"},
      {"measurement": "normalized growth", "setting": "locus YJL187C, strain SWE1 (second series), stronger effect = lower value", "value": "1 (inactive)"},
      {"measurement": "normalized growth", "setting": "locus YJL187C, strain SWE1, stronger effect = lower value", "value": "0.998 (inactive)"},
      {"measurement": "normalized growth", "setting": "locus YJR043C, strain POL32, stronger effect = lower value", "value": "0.997 (inactive)"},
      {"measurement": "normalized growth", "setting": "locus YJR066W, strain TOR1, stronger effect = lower value", "value": "0.00783 (active)"}
    ]}
  ]
}
